PubChem BioAssay (NCATS)
“And” between values parts separate entries of the source, which are not always exact repeats. Equal values may be shown once. Records with an inconclusive call do not appear. Where a call stands in place of a potency, no number is given. A number with no mark means an inactive call. The source made the active and inactive calls. Calls come from the whole dose curve; as a rule, active = well fitted curve in the direction sought with a large enough effect; inconclusive = small, poorly fitted or top-dose-only effect, or another doubt; inactive = no such curve, though single readings can be large; an effect the other way counts as inactive or inconclusive.

Columns and labels:
[1] = Quantitative highthroughput screen to assess conditional lethalithy of NOMO1 cells grown in RPMI1640 with untreated serum (RPMI+s) (AID 1963876); conditions: NOMO1 AML cells in RPMI+serum, CellTiter-Glo viability, 48 h; series mostly up to 45.8 µM; note: nearly all actives have a fitted effect of over 35% in size; note: potency is the fitted concentration of half-maximal effect
Summary of the method: (§1)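 Each medium arm—HPLM with 10% dialyzed FBS, or RPMI1640 with 5 mM glucose and 10% untreated or dialyzed FBS—was screened against an 11-point, 3-fold compound titration for 48 h at 37 °C, with CellTiter-Glo luminescence as endpoint.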

[2] = Quantitative highthroughput screen to assess conditional lethalithy of NOMO1 cells grown in RPMI1640 with dialyzed fetal bovine serum (RPMI+ds) (AID 1963877); conditions: NOMO1 in RPMI+dialyzed FBS viability, ATP luminescence, 48 h; series mostly up to 45.8 µM; note: nearly all actives have a fitted effect of over 30% in size; note: potency is the fitted concentration of half-maximal effect
Summary of the method: as §1

[3] = Quantitative highthroughput screen to assess conditional lethalithy of NOMO1 cells grown in Human Plasma-Like Medium with dialyzed fetal bovine serum (HPLM+ds) (AID 1963878); conditions: NOMO1 AML cells in HPLM+ds, CellTiter-Glo viability, 48 h; series mostly up to 45.8 µM; note: nearly all actives have a fitted effect of over 35% in size; note: potency is the fitted concentration of half-maximal effect
Summary of the method: as §1

[4] = Quantitative highthroughput screen to assess conditional lethalithy of SEM cells grown in Human Plasma-Like Medium with dialyzed fetal bovine serum (HPLM+ds) (AID 1963882); conditions: SEM B-ALL cells in HPLM+ds, CellTiter-Glo viability, 48 h; series mostly up to 45.8 µM; note: nearly all actives have a fitted effect of over 35% in size; note: potency is the fitted concentration of half-maximal effect
Summary of the method: as §1

[5] = Quantitative highthroughput screen to assess conditional lethalithy of SEM cells grown in RPMI1640 with unreated serum (RPMI+s) (AID 1963883); conditions: SEM B-ALL cells, CellTiter-Glo viability, 48 h; series mostly up to 45.8 µM; note: nearly all actives have a fitted effect of over 35% in size; note: potency is the fitted concentration of half-maximal effect
Summary of the method: as §1

[6] = Quantitative highthroughput screen to assess conditional lethalithy of SEM cells grown in RPMI1640 with dialyzed fetal bovine serum (RPMI+ds) (AID 1963884); conditions: SEM B-ALL cells, RPMI+dialyzed FBS, CellTiter-Glo viability, 48 h; series mostly up to 45.8 µM; note: nearly all actives have a fitted effect of over 35% in size; note: potency is the fitted concentration of half-maximal effect
Summary of the method: as §1

[7] = Quantitative highthroughput screen to assess conditional lethalithy of P12 Ichikawa cells grown in Human Plasma-Like Medium with dialyzed fetal bovine serum (HPLM+ds) (AID 1963879); conditions: ATP luminescence, 48 h; Potency: viability; series mostly up to 45.8 µM; note: nearly all actives have a fitted effect of over 35% in size; note: potency is the fitted concentration of half-maximal effect
Summary of the method: as §1

[8] = Quantitative highthroughput screen to assess conditional lethalithy of P12 Ichikawa cells grown in RPMI1640 with dialyzed fetal bovine serum (RPMI+ds) (AID 1963880); conditions: ATP luminescence, 48 h; Potency: P12-Ichikawa viability; series mostly up to 45.8 µM; note: nearly all actives have a fitted effect of over 35% in size; note: potency is the fitted concentration of half-maximal effect
Summary of the method: as §1

[9] = Quantitative highthroughput screen to assess conditional lethalithy of P12 Ichikawa cells grown in RPMI1640 with untreated serum (RPMI+s) (AID 1963881); conditions: ATP luminescence, 48 h; Potency: viability; series mostly up to 45.8 µM; note: nearly all actives have a fitted effect of over 35% in size; note: potency is the fitted concentration of half-maximal effect
Summary of the method: as §1

[10] = Cellular viability qHTS for adrenocortical cancer (ACC) cell line SW-13 (AID 1963989); conditions: SW-13 ACC cells viability, CellTiter-Glo, 48 h; activity (max response): active compounds read low;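 note: cells grown in serum-free medium with ITS supplement; nearly all actives have a fitted effect of over 65% in size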
Summary of the method: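 Compound titrations (up to 46 uM final, in DMSO) were applied to SW-13 cells for 48 h at 37C/5% CO2. Reading used CellTiter-Glo after 20 min at room temperature; fitted curves yielded IC50 and efficacy.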

[11] = Cellular viability qHTS for adrenocortical cancer (ACC) cell line NCI-H295R (AID 1963990); conditions: CellTiter-Glo ATP luminescence, 48 h; series mostly up to 46.1 µM; note: nearly all actives have a fitted effect of over 60% in size; note: potency is the fitted concentration of half-maximal effect
Summary of the method: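 Readout: CellTiter-Glo luminescence, 20 min RT. Exposure: 48 h, 37C/5% CO2. Cells: NCI-H295R, ITS-DMEM serum-free. Range: up to 46 uM. Analysis: 4PL fit, IC50 plus efficacy.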

SMILES	Potency [1]	Potency [2]	Potency [3]	Potency [4]	Potency [5]	Potency [6]	Potency [7]	Potency [8]	Potency [9]	activity (max response) [10]	Potency [11]
Nc1ncn([C@@H]2O[C@H](CO)[C@@H](O)[C@@H]2O)c(=O)n1	16.6 µM (active)	7.43 µM (active)	16.6 µM (active)	9.35 µM (active)	10.5 µM (active)	4.69 µM (active)	–	–	–	–	–
O=C1c2ccccc2-c2n[nH]c3cccc1c23	14.8 µM (active)	23.5 µM (active)	–	–	–	–	14.8 µM (active)	16.6 µM (active)	–	–	–
CNC[C@@H](O)[C@@H](O)[C@H](O)[C@H](O)CO	inactive	inactive	–	–	–	–	inactive	inactive	inactive	–	–
O=C1C(CCC(O)c2ccc(F)cc2)C(c2ccc(O)cc2)N1c1ccc(F)cc1 (stereo not given)	inactive	inactive	–	inactive	inactive	inactive	inactive	inactive	inactive	–	–
CC1(C)[C@H](O[C@H]2O[C@H](C(=O)O)[C@@H](O)[C@H](O)[C@H]2O[C@@H]2O[C@H](C(=O)O)[C@@H](O)[C@H](O)[C@H]2O)CC[C@@]2(C)[C@H]1CC[C@]1(C)[C@H]2C(=O)C=C2[C@H]3C[C@@](C)(C(=O)O)CC[C@]3(C)CC[C@]21C	inactive	inactive	–	inactive	–	inactive	inactive	inactive	inactive	–	–
N#CC(=C1Nc2ccccc2S1)c1ccnc(OCc2ccc(CN3CCOCC3)cc2)n1	8.33 µM (active)	8.33 µM (active)	6.62 µM (active)	inactive	inactive	inactive	–	–	–	–	–
CC1(C)OC2CC3C4CC(F)C5=CC(=O)C=CC5(C)C4C(O)CC3(C)[C@]2(C(=O)CO)O1 (stereo not given in full)	inactive	inactive	inactive	2.35 µM (active)	–	–	–	–	–	–	–
O=C1c2c(O)cccc2[C@@H]([C@@H]2O[C@H](CO)[C@@H](O)[C@H](O)[C@H]2O)c2cc(CO)cc(O)c21	inactive	inactive	–	inactive	inactive	–	inactive	inactive	inactive	–	–
CC(C)(C)[N+]([O-])=Cc1ccc(S(=O)(=O)O)cc1S(=O)(=O)O	inactive	inactive	–	inactive	inactive	inactive	inactive	inactive	inactive	–	–
CC(C)(F)C[C@H](N[C@@H](c1ccc(-c2ccc(S(C)(=O)=O)cc2)cc1)C(F)(F)F)C(=O)NC1(C#N)CC1	inactive	inactive	–	inactive	inactive	inactive	inactive	inactive	inactive	-2.64%	inactive
CC1COC2(CCN(c3nc(=O)c4cc(C(F)(F)F)cc([N+](=O)[O-])c4s3)CC2)O1 (stereo not given)	inactive	inactive	inactive	–	–	–	–	–	–	-6.91%	–
COc1ccc2cc1Oc1ccc(cc1)C[C@H]1c3cc(c(OC)cc3CCN1C)Oc1c(OC)c(OC)cc3c1[C@H](C2)N(C)CC3	inactive	inactive	inactive	inactive	–	–	–	–	–	–	–
CCN1CCCC1CNC(=O)c1cc(S(N)(=O)=O)ccc1OC (stereo not given)	inactive	inactive	–	–	–	–	inactive	inactive	inactive	–	–
NC(=O)N1c2ccccc2CC(=O)c2ccccc21	inactive	inactive	–	inactive	inactive	inactive	inactive	inactive	inactive	10.8%	–
COc1ccc(Nc2nccc(NCCO)n2)cc1	inactive	inactive	–	inactive	inactive	inactive	inactive	inactive	inactive	5.92%	inactive
CCCCC(=O)O[C@]1(C(=O)CO)[C@@H](C)C[C@H]2[C@@H]3CCC4=CC(=O)C=C[C@]4(C)[C@@]3(F)[C@@H](O)C[C@@]21C	inactive	inactive	inactive	–	–	–	–	–	–	-3.35% and -9.39%	–
C=C1C(=CC=C2CCC[C@]3(C)[C@@H]([C@H](C)CCCC(C)(C)O)CC[C@@H]23)C[C@@H](O)C[C@@H]1O	inactive	inactive	inactive	inactive	–	–	–	–	–	–	–
CC[C@H](CO)Nc1nc(NCc2ccccc2)c2ncn(C(C)C)c2n1	inactive	inactive	–	inactive	–	–	inactive	inactive	inactive	–	–
CC1(C)OC2=C(C(=O)c3ccccc3C2=O)[C@H](NCc2ccccc2)[C@H]1O	4.18 µM (active)	9.35 µM (active)	–	11.8 µM (active)	7.43 µM (active)	16.6 µM (active)	14.8 µM (active)	16.6 µM (active)	8.33 µM (active)	–	–
O=c1c(-c2ccc(O)cc2)coc2cc(O[C@@H]3O[C@H](CO)[C@H](O)[C@H](O)[C@H]3O)ccc12	inactive	inactive	–	14.8 µM (active)	–	–	inactive	inactive	inactive	–	–
CC(=O)OCC(=O)[C@@]1(O)[C@H](C)C[C@H]2[C@@H]3C=C(C)C4=Cc5c(cnn5-c5ccccc5)C[C@]4(C)[C@@H]3[C@@H](O)C[C@@]21C	inactive	inactive	inactive	–	–	0.0148 µM (active)	–	–	–	3.11%	25.1 µM (active)
COC1=C2C[C@@H](C)C[C@H](OC)[C@@H](O)[C@@H](C)C=C(C)[C@H](OC(N)=O)[C@@H](OC)C=CC=C(C)C(=O)NC(=CC1=O)C2=O	23.5 µM (active)	20.9 µM (active)	18.7 µM (active)	8.33 µM (active)	8.33 µM (active)	7.43 µM (active)	–	–	–	–	–
O=c1n(CCCN2CCN(c3cccc(Cl)c3)CC2)nc2ccccn12	inactive	inactive	–	–	–	inactive	inactive	inactive	inactive	-1.77%	inactive
